# In ChEMBL document CHEMBL3988442, “University of Dundee, Small-Polar-MMV Screening Library” (2021):
# For some assays here: Results with a measured potency or affinity are listed apart.
# Assays:
# Design in all cases: scale not given: direction of the effect not stated beside the values
# [1] = target: Protein translocase subunit SecA (Escherichia coli (strain K12)) (UniProt P10408); experiment: Assay to Identify E. coli SecA ATPase Inhibitors; format: functional; details: 30 µM
# [2] = target: T1, Ubiquitin-activating enzyme e1, putative (Leishmania donovani (strain BPK282A1)) (UniProt E9BSI1); experiment: Leishmania donovani Ubiquitin Activating Enzyme (LdE1); format: functional; details: 30 µM
# T1 sequence (whole entry): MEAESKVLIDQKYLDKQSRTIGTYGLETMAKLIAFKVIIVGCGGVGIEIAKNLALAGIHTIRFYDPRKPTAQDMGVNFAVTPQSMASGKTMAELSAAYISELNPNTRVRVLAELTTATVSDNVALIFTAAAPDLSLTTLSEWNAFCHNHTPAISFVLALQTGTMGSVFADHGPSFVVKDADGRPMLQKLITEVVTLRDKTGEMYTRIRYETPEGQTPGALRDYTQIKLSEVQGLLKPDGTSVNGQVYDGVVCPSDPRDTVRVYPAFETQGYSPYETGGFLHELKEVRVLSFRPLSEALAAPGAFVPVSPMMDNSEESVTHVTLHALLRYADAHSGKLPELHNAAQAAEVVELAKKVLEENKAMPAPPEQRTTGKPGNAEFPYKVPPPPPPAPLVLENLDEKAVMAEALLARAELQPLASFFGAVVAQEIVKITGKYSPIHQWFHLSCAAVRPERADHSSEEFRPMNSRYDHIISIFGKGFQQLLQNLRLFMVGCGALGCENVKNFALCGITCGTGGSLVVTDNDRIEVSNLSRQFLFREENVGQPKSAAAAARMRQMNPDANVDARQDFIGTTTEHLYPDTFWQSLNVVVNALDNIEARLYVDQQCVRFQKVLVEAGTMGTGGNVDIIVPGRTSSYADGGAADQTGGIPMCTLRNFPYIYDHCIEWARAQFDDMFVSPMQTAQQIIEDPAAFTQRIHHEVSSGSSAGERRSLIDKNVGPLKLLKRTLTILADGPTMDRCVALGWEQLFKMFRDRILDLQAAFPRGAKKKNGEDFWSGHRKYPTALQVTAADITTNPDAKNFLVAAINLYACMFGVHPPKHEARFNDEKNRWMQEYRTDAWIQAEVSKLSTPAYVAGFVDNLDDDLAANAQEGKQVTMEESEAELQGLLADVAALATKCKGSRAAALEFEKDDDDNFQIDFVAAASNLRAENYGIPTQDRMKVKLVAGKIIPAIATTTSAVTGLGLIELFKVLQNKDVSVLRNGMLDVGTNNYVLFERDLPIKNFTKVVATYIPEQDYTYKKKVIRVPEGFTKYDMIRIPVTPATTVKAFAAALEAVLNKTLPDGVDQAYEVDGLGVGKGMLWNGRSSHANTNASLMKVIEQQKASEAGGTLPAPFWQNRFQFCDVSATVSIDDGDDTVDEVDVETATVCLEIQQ
# [3] = target: AMP-activated protein kinase, AMPK (Homo sapiens) (UniProt P54646+O43741+P54619+Q9UGJ0+Q9Y478+Q13131+Q9UGI9); experiment: AMP-dependent Kinase enzyme assay. An in vitro enzyme assay that detects ADP turnover that is directly proportional to AMPK activity. This uses naive AMPK that is activated during the assay with MK-8722; format: functional; details: 30 µM
# [4] = target: Sialic acid-binding Ig-like lectin 9 (Homo sapiens) (UniProt Q9Y336); experiment: Hs-Siglec9 ALPHAscreen SOP 20170721; details: 10 µM
# Trypanosoma cruzi = experiment: Trypanosoma cruzi phosphomannomutase and mannose-1-phosphate guanylyltransferase assay; format: functional; details: 10 µM
# [5] = target: T2, Arginase-2, mitochondrial (Homo sapiens) (UniProt P78540); experiment: in vitro enzyme assay to detect the production of urea directly proportional to the activity of Arginase II; format: functional; details: 33.3 µM; further: in the data most compounds retested in dose-response had high values
# T2 sequence (whole entry): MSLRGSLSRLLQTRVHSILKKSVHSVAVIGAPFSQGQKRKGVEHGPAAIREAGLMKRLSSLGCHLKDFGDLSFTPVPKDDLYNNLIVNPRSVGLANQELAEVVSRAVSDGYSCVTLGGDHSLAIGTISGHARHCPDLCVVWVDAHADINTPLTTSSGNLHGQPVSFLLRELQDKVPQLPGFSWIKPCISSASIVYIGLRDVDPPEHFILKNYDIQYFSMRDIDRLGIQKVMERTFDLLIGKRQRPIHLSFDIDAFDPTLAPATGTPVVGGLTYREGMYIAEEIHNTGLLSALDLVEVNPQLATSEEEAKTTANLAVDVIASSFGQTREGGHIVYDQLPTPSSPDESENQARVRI
# [6] = target: T3, Proteasome subunit beta (Trypanosoma cruzi) (UniProt O96673); experiment: Trypanosoma cruzi proteasome chymotrypsin-like activity (TcProtChymo) assay.; further: in the data most compounds retested in dose-response had high values; format: functional; details: 9.37 µM
# T3 sequence (whole entry): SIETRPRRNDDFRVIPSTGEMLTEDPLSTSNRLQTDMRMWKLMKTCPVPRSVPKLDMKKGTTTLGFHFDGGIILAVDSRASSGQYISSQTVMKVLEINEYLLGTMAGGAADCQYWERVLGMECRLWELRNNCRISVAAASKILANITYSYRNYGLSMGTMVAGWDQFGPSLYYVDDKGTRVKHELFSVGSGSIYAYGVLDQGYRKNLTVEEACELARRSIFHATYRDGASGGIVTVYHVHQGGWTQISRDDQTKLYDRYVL
# Homo sapiens = species: Homo sapiens; experiment: To identify inhibition of the IFN signalling (Jak-Stat) pathway via expression of an eGFP reporter gene under the control of an IFN-stimulated response element (ISRE) containing MxA promoter.; format: functional; details: 30 µM
# [7] = target: T4, Tyrosyl-tRNA synthetase, putative (Trypanosoma cruzi (strain CL Brener)) (UniProt Q4DSP6); experiment: Trypanosoma cruzi tyrosyl tRNA synthetase (TcYRS) _High Tyrosine SOP; format: functional; details: 30 µM; further: in the data most compounds retested in dose-response had high values
# T4 sequence (whole entry): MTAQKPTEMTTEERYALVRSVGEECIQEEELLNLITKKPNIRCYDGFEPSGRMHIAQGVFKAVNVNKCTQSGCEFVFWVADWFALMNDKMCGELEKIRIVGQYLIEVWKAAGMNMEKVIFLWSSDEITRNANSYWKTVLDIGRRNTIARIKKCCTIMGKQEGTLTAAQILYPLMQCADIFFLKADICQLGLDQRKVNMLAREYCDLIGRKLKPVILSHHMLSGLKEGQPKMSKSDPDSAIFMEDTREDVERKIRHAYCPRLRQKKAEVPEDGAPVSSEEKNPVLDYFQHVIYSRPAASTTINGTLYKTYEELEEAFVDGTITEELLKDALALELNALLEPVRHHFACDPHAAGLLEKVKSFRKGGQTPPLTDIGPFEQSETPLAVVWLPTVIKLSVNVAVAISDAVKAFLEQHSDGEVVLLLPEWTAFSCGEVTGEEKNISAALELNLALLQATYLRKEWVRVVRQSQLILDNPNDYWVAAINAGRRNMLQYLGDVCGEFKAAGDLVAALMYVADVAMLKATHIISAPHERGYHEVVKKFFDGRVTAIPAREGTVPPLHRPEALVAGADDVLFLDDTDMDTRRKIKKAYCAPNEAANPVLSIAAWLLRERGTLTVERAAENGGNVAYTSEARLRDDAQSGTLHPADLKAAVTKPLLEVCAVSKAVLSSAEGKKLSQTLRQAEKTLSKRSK
# [8] = target: T4, Tyrosyl-tRNA synthetase, putative (Trypanosoma cruzi (strain CL Brener)); experiment: Trypanosoma cruzi tyrosyl tRNA synthetase (TcYRS) SOP; format: functional; details: 30 µM
# [9] = target: Chromo domain-containing protein 1 (Saccharomyces cerevisiae (strain ATCC 204508 / S288c) (Baker's yeast)) (UniProt P32657); experiment: ScCHD-1 Enzyme Inhibition Assay; format: functional; details: 30 µM; further: in the data most compounds retested in dose-response had high values
# Chromo domain-containing protein 1 (Saccharomyces cerevisiae (strain ATCC 204508 / S288c) (Baker's yeast)), sequence (P32657 whole entry, the tested form may be a part): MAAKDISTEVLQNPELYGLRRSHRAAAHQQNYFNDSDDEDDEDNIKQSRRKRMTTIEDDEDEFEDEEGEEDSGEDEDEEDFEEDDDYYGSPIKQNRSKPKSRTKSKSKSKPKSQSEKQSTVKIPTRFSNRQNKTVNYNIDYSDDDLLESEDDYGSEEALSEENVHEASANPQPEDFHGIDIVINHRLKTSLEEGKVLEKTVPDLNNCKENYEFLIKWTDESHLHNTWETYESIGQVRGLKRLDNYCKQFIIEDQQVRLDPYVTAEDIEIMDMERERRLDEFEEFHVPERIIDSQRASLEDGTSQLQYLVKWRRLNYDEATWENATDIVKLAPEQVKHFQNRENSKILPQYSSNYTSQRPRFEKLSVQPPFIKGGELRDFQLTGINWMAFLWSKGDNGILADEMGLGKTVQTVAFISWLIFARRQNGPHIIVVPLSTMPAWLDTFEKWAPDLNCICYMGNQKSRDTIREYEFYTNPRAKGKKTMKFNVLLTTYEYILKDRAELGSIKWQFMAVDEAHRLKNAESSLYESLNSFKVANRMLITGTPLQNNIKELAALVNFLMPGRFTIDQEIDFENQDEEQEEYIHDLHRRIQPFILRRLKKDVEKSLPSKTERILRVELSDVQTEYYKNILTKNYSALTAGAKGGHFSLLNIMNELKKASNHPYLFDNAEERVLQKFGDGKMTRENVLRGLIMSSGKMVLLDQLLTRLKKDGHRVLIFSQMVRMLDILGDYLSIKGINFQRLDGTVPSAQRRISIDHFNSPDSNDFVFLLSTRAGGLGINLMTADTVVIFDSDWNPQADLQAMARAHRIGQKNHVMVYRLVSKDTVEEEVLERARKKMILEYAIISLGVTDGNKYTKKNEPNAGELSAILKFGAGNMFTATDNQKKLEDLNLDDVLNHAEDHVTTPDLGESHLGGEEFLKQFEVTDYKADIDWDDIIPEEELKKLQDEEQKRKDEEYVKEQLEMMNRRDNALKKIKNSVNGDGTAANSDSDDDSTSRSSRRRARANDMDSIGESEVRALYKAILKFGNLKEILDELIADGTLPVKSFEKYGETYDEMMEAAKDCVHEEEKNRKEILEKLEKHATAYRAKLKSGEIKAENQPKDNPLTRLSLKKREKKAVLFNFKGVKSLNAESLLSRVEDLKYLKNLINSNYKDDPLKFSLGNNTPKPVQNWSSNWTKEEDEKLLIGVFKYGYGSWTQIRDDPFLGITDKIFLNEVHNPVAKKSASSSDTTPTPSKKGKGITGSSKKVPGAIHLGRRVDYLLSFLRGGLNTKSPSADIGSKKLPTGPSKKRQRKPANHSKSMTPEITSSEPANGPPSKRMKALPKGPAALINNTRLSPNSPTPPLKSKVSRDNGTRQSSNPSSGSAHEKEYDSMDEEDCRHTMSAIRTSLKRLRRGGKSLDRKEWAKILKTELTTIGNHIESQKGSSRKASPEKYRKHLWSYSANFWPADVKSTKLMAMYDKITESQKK
# Sialic acid-binding Ig-like lectin 9 (Homo sapiens), sequence (Q9Y336 whole entry): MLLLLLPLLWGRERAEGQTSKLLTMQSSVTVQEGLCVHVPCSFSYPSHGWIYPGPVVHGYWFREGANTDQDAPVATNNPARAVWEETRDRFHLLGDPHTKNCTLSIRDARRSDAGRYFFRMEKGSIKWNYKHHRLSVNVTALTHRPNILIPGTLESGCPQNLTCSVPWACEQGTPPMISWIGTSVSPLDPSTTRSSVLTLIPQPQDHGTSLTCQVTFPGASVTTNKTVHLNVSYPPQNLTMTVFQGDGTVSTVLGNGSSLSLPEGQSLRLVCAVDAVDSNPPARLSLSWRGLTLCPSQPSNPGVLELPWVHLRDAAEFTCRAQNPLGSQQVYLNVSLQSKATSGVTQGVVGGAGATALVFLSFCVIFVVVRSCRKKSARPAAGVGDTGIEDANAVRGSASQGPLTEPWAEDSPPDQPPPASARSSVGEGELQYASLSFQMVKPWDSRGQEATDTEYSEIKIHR
# Protein translocase subunit SecA (Escherichia coli (strain K12)), sequence (P10408 whole entry): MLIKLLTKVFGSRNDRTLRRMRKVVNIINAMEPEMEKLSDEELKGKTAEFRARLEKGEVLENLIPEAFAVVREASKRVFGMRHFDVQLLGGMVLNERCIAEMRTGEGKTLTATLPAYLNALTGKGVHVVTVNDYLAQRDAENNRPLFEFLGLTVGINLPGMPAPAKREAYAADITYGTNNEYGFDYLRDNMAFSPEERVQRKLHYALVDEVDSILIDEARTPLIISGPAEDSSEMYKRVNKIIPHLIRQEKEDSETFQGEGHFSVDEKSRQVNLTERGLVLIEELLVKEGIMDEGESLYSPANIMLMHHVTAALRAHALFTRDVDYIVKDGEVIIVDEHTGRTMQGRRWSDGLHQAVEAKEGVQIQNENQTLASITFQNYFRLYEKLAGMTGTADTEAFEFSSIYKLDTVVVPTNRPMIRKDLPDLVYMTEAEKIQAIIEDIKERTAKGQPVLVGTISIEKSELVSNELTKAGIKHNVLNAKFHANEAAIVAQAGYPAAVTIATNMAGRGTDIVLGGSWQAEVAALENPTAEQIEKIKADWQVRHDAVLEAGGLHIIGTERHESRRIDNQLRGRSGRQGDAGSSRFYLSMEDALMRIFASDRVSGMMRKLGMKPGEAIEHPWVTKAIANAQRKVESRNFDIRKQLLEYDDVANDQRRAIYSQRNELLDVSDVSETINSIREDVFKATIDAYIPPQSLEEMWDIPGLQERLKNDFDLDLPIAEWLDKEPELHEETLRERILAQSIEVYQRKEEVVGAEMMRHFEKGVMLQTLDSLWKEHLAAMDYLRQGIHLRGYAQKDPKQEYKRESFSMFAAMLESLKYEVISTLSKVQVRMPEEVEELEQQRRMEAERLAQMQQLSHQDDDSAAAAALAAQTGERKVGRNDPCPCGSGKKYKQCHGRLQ
SMILES,Percent Effect [1] [%],Percent Effect [2] [%],Percent Effect [3] [%],Percent Effect [4] [%],Percent Effect (Trypanosoma cruzi) [%],Percent Effect [5] [%],Percent Effect [6] [%],Percent Effect (Homo sapiens) [%],Percent Effect [7] [%],Percent Effect [8] [%],Percent Effect [9] [%]
CN(CC(=O)N1CCCC1Cn1cccn1)c1cnccn1 (configuration not stated),-5.14,0,0.965,10.7,-1.6,-1.9,-0.901,15.8,-2.46,-1.27,-2.89
CC(=O)N1CCNCC1c1cccc(C(=O)N(C)C)c1 (configuration not stated),-0.644,-6.76,10.3,-0.354,-4.94,4.41,-3.43,4.59,1.07,1.3,0.199
CC(=O)NCCc1cc(N2CCN(C(C)=O)CC2)nc(C2CC2)n1,2.03,-6.76,10.3,-0.0242,-3.75,1.16,9.36,7.59,2.15,-1.3,-3.42
CNCC(=O)N1CCCC(c2cccc(Nc3nc(C)cc(C)n3)n2)C1 (configuration not stated),-3.22,28.4,6.16,-10.1,3.56,-5.34,14.3,22,3.23,11.7,-21.5
CNc1cc2c(nn1)CCN(C(=O)c1ccoc1)C2,-0.747,7.79,7.77,-6.29,-1.27,4,16.6,27,1.91,-25.9,-15
CN1CCN(C(=O)c2ccc(=O)n(C)c2)c2ccccc21,-6.34,18.9,-11,20.6,3.25,-0.554,2.51,6.73,16.8,25.6,-6.38
CN1CCCN(C(=O)c2ccc3c(c2)nc(N2CCOCC2)n3C)CC1,-0.416,4.17,-3.77,-0.695,-3.6,-0.883,18.2,21.6,2.1,2.56,-1.63
O=C1CC[C@@H]2[C@@H](CCN2C(=O)c2ccsc2)N1CC1CC1,-4.27,-2.7,6.58,-0.934,4.2,2.23,21.4,-14.4,4.32,7.69,2.18
CC(C)c1nnc2n1CCN(C(=O)c1ccc(OCC(N)=O)cc1)C2,-8.09,18.2,-2.69,-4.74,4.41,-1.9,9.62,4.02,6.67,11.8,-16.8
O=C(c1ccncc1)N1C[C@@H]2CC[C@H](C1)N(C(=O)N1CCOCC1)C2,-0.807,2.67,-4.2,3.79,-4.38,4.69,15.5,10.6,6.01,13.6,-5.41
Cc1ccc(CC(=O)N2CCCCC2c2nc(C)cs2)cn1 (configuration not stated),-3.56,3.8,3.35,-2.77,-1.54,4.52,6.52,4.76,-4.17,7.59,-12.2
O=C(Nc1cnccn1)[C@@H]1COC[C@H]2CN(C3CCCC3)C[C@H]21,-8.34,13.5,-5.42,16.7,3.91,3.33,3.97,-6.67,6.93,11,-4.69
Cc1cc(NC(=O)NCC(O)c2ccc(Cl)cc2Cl)n(C)n1 (configuration not stated),-2.82,-2.63,1.15,8.57,0.376,-0.383,-2.17,-20.8,-0.49,-75.6,-5.69
Fc1ccc(CN2CCCC2Cn2cccn2)c2ncccc12 (configuration not stated),-3.18,-16.2,-9.76,11.6,-2.51,-0.185,3.41,-3.85,11.9,11,7.89
O=C(NCCNc1ncccn1)C1CCN(C(=O)C2CC2)CC1,-2.16,13.5,5.28,-1.97,-4.55,5.36,0.718,13.2,6.93,13.4,3.86
COc1cccc(C(=O)N2CCCC(c3cc(C)[nH]n3)C2)c1OC (configuration not stated),-3.02,10.8,-3.74,-1.79,8.4,-2.81,11.7,17.4,4.43,16.1,-5.21
Cc1noc(C)c1CN1CCN(Cc2ccncc2)c2ncccc2C1,-3.04,8,4.68,2.81,-6.5,-1.17,2.56,16.7,7.45,8.97,-0.129
Cc1nc(C)c(C(=O)NCCNC(=O)c2ccc(F)cc2F)s1,-1.94,10.8,-1.06,22.4,5.85,-4.25,15.8,16.4,8.91,23.2,-8.6
CNC(=O)C1(c2cnccn2)CCCN1C(=O)c1ccn(C)n1 (configuration not stated),-5.86,6.76,3.23,-2.02,0.593,-1.16,1.4,7.86,4.3,74,-22
Cc1ccc(N2CCN(C(=O)COc3ccccc3)CC2)nn1,-2.94,8.22,6.52,-4.33,-3.92,-0.909,10.8,13.2,5.38,17.5,-6.41
CCCN(C(=O)c1ccccn1)c1nc2c(s1)CCc1c-2cnn1C,3.44,60.8,-62.8,3.48,0.988,15.6,17.5,32.7,-6.45,-6.49,-6.45
Cc1cccc(N2CCN(CCCNC(=O)c3nccn3C)CC2)c1,-2.68,5.41,-5.72,-1.22,4.49,38.3,12.9,7.26,11.9,18.3,-2.27
